Screening data as filed in PubChem.
A selection: hits, their analogues and other compounds. The true share with any hit is near 3.1%.
PP5 inh: PP5 phosphatase inhibitors, primary screen, biochemical, fluorescence; Serine/threonine-protein phosphatase 5 (Homo sapiens), P53041; purified PP5c, OMFP substrate fluorescence; inhibition, % at 6.7 µM; actives 0.18% (n = 320,000);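 active = inhibition above the campaign's mean inhibition across all tested compounds plus 3 SD, cut at about 9.5% in these data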;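 also: 0% = DMSO only and 100% = 100 µM cantharidin control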
Target sequence (P53041 whole entry, looked up): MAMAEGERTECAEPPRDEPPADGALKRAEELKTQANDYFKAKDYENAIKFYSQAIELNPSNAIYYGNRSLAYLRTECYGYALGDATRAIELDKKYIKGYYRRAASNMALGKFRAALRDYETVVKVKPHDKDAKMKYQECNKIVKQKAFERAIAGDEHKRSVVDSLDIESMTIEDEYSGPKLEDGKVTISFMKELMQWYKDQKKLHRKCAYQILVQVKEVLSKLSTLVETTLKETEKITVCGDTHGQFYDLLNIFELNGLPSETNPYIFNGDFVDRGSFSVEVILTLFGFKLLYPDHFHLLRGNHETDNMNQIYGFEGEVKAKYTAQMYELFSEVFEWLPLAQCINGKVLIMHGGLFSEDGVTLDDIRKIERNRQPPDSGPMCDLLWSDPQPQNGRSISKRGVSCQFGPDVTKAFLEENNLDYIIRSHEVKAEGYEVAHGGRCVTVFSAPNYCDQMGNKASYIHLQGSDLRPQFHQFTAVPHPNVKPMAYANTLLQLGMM
CSC inhib: cancer stem cell viability inhibitors, primary screen, luminescence | cancer stem cell-like cells viability | inhibition, % at 7.5 µM | actives 1.1% (n = 300,000) | AID 2717, 2010; in the data active = inhibition above about 75%; tested in HMLE shEcad cells
PP1 inh: PP1-alpha phosphatase inhibitors, primary screen, counter-screen for PP5 inhibitor project, biochemical, fluorescence, OMFP substrate, single point | Serine/threonine-protein phosphatase PP1-alpha catalytic subunit (Homo sapiens), P62136 | inhibition, % at 6.7 µM | actives 0.9% (n = 320,000) | purified PP1alpha;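 active = inhibition above the mean inhibition of all tested compounds plus 3 SD, computed separately for each screening campaign, cut at about 15% in these data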
SKKanGAS inh: S. pyogenes SKKanGAS growth inhibitors in kanamycin, primary screen, streptokinase expression inhibitor project, SKKanGAS strain, BacTiter-Glo luminescence; 6 h; actives 1.3% (n = 300,000); AID 1662, 2009; inhibition, % at 7.5 µM;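 active = mean replicate score, as percent of positive control median, at least 50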;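 also: strain carries kanamycin resistance gene driven by streptokinase promoter and grows in 40 µg/ml kanamycin; loss of luminescence reflects streptokinase promoter inhibition or plain growth inhibition; 0% = median of DMSO wells and 100% = positive control at its reference dose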
Beta cell apopt: inhibitors of cytokine-induced beta cell apoptosis, primary screen, luminescence; INS-1E cytokine-induced death, ATP luminescence, 48 h; percent of positive-control rescue, neutral wells zero; protection from apoptosis, % (no concentration beside the values); actives 0.8% (n = 300,000); AID 435005, 2010;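 active = Every replicate reaches about 75%, or at least half do and their mean reaches it too, limit read from the data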;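 also: 0% = cytokine-treated negative control wells and 100% = positive control rescue; higher means more ATP so stronger rescue from cytokine killing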
PP5 inh confirm: PP5 phosphatase inhibitors, confirmation, biochemical, fluorescence, human; shares compounds with PP5 inh; Purified PP5, fluorogenic phosphatase substrate; inhibition, % at 6.7 µM; actives 22% (n = 460); in the data active = inhibition above about 9.5%
PP1 counter 3x: PP1 phosphatase inhibitors, counter-screen for PP5 inhibitor project, biochemical, fluorescence, triplicate; PP1 enzyme, fluorescent phosphatase substrate; inhibition, % at 6.7 µM; actives 4% (n = 460); shares compounds with PP5 inh; in the data active = inhibition above about 16%
The depositor's hits bear a star.

`Cc1ccc(NC(=O)CC2S/C(=N/N=C/c3c[nH]c4ccccc34)NC2=O)cc1` (stereo not given) gave PP5 inh -1, CSC inhib 3, PP1 inh 14, SKKanGAS inh 3 and Beta cell apopt -7.
For O=C1c2ccccc2C(=O)C12OC2c1ccc(Cl)cc1 (stereo not given) the results were PP5 inh 11*, CSC inhib 15, PP1 inh 1, SKKanGAS inh -24, Beta cell apopt 5, PP5 inh confirm 32* and PP1 counter 3x 4.
COc1cc(C2C(C#N)=C(N)OC3=C2C(=O)CC(C)(C)C3)cc([N+](=O)[O-])c1O (stereo not given) was read as PP5 inh 2, CSC inhib -10, PP1 inh -1, SKKanGAS inh 4 and Beta cell apopt -4.
Nc1nc(SCCO)[nH]c(=O)c1NC(=O)c1ccc(Br)o1 was read as PP5 inh -2, CSC inhib -10, PP1 inh -9, SKKanGAS inh 1 and Beta cell apopt 0.
For COC(=O)CCC(=O)OC1(C)C(=O)C=C2C=C(C3CC3)N(C3CCCC3)C=C2C1=O (stereo not given) the results were PP5 inh 12*, CSC inhib -9, PP1 inh 3, SKKanGAS inh 4, Beta cell apopt -7, PP5 inh confirm 32* and PP1 counter 3x 7.
`COc1cc(CN2CCN(S(=O)(=O)c3ccccc3)CC2)cc(OC)c1OC` gave PP5 inh 1, CSC inhib -17, PP1 inh -4, SKKanGAS inh -5 and Beta cell apopt -5.
Screening COc1cccc(CN(C)CC(=O)NCc2ccc(F)cc2)c1OC returned PP5 inh 12*, CSC inhib -7, PP1 inh -9, SKKanGAS inh -2, PP5 inh confirm -7 and PP1 counter 3x -5.
CCCCOc1ccc(C(=O)Nc2ccc(N3CCN(C(C)=O)CC3)cc2)cc1 was read as PP5 inh 12*, CSC inhib 8, PP1 inh -7, SKKanGAS inh 3, PP5 inh confirm -4 and PP1 counter 3x -4.
Screening O=C(CNc1cc(S(=O)(=O)N2CCCC2)ccc1OCC(F)(F)F)Nc1cccc(C(F)(F)F)c1 returned PP5 inh 8, CSC inhib -1, PP1 inh 6, SKKanGAS inh -5 and Beta cell apopt 35.
Screening CCOC(=O)c1cccc(NC(=O)CSc2nnc(COc3ccccc3)n2CC)c1 returned PP5 inh 12*, CSC inhib -16, PP1 inh -3, SKKanGAS inh 9, Beta cell apopt -7, PP5 inh confirm -5 and PP1 counter 3x -3.
For Cc1ccc(Cn2c(C3CCCN3c3nc(-c4cc(Cl)c(N)c(Cl)c4)cs3)nc3cc(Cl)c(Cl)cc32)cc1 (stereo not given) the results were PP5 inh 0, CSC inhib 22, PP1 inh 5, SKKanGAS inh 20 and Beta cell apopt 15.
For CCC(C)[C@H](NC(=O)[C@H](Cc1ccccc1)n1c(=O)[nH]c2ccccc2c1=O)C(=O)N1CCC[C@@H]1C(=O)O (stereo not given in full) the results were PP5 inh 1, CSC inhib 4, PP1 inh -4, SKKanGAS inh 3 and Beta cell apopt 1.
Cc1ccc(Sc2ccc(N)cn2)cc1 was read as PP5 inh 14*, CSC inhib 3, PP1 inh 2, SKKanGAS inh -3, PP5 inh confirm -4 and PP1 counter 3x -3.
`Cc1onc(-c2ccccc2)c1C(=O)OCC(=O)Nc1ccc(OC(F)(F)F)cc1` gave PP5 inh 9.7*, PP1 inh 14, Beta cell apopt 4, PP5 inh confirm 7 and PP1 counter 3x 6.
Screening CCC(C)/C(C)=N/NC(=O)CNS(=O)(=O)c1ccc([N+](=O)[O-])cc1 (stereo not given) returned PP5 inh 1, CSC inhib -4, PP1 inh -7, SKKanGAS inh -8 and Beta cell apopt -3.
COc1cc2c(cc1OC)C(c1cccs1)N(C(=O)C(C)C)CC2 (stereo not given) was read as PP5 inh 9.9*, CSC inhib 18, PP1 inh 0, SKKanGAS inh 1, Beta cell apopt -4, PP5 inh confirm -5 and PP1 counter 3x -5.
For Cc1cccc(OCC(=O)N/N=C/c2sc(=O)n(Cc3cccc(C(=O)O)c3)c2Cl)c1 the results were PP5 inh 13*, CSC inhib -12, PP1 inh 3, SKKanGAS inh 5, Beta cell apopt -1, PP5 inh confirm -3 and PP1 counter 3x -1.
COc1cc(/C=N/NC(=O)c2cccc([N+](=O)[O-])c2)cc(OC)c1O was read as PP5 inh 0, CSC inhib -5, PP1 inh -6, SKKanGAS inh -5 and Beta cell apopt -1.
`C=CCn1c(=O)c(C(=O)NCCc2ccccc2)c(O)c2ccccc21` gave PP5 inh -1, CSC inhib 116*, PP1 inh 0, SKKanGAS inh 2 and Beta cell apopt 9.
Fc1ccc(NC(=S)Nc2cccc3cnccc23)cc1 was read as PP5 inh 0, CSC inhib 36, PP1 inh -2, SKKanGAS inh 5 and Beta cell apopt 0.
For COc1ccc(C2c3c(c(C)c(C)oc3=O)Oc3c(C)c(C)oc(=O)c32)cc1 the results were PP5 inh 2, CSC inhib 5, PP1 inh 3 and Beta cell apopt -1.
`Cc1nn(-c2cccc(Cl)c2)c2nc(C(F)(F)F)[nH]c(=O)c12` gave PP5 inh -1, CSC inhib 30, PP1 inh 1, SKKanGAS inh 8 and Beta cell apopt 13.
Screening Cn1nnnc1NCc1cccc(Cl)c1Cl returned PP5 inh 15*, CSC inhib -17, PP1 inh 1, SKKanGAS inh -1, Beta cell apopt -6, PP5 inh confirm -1 and PP1 counter 3x -3.
Screening CCN(CC)C(=O)c1[nH]cnc1C(=O)NCC(=O)OC(C)(C)C returned PP5 inh -1, CSC inhib -1, PP1 inh -4, SKKanGAS inh 0 and Beta cell apopt 0.
Screening CO/N=C(\C(=O)N[C@@H]1C(=O)N2C(C(=O)O)=C(COC(N)=O)CS[C@H]12)c1ccco1 returned PP5 inh -2, CSC inhib -7, PP1 inh -5, SKKanGAS inh 102* and Beta cell apopt -10.
Screening Cc1nn(-c2nc3ccccc3[nH]2)c(N)c1-c1ccccc1 returned PP5 inh 2, CSC inhib 31, PP1 inh -1 and SKKanGAS inh 87*.
